The list is not random: actives were taken first. Their share in the collection is about 3.8%.
TGFb inhibitor: inhibitors of TGF-b signaling. HepG2 CAGA-GFP TGF-b/SMAD3 reporter, GFP fluorescence, 18 h; TGF-beta stimulated, 500 pg/mL final. Potency, µM (doses to about 46.1 µM), usual class: inhibitors. actives 1.2% (n = 410,000). AID 588855; further: nearly all actives have a fitted effect of over 65% in size
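TGF-beta reporter screen: HEPG2 CAGA-GFP, 1% FBS, 500 pg/mL TGF-beta final, 18 h; per-cell GFP summed per well; curves fitted and categorized by class.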
HepG2 tox: kills HepG2 cells in TGF-b inhibitor counter-screen; HepG2 CAGA-GFP viability, ATP luminescence, 18 h; Potency, µM (series often up to 46.1 µM), hits mostly cytotoxic; AID 588856; actives 0.76% (n = 410,000)
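CellTiter-Glo luminescence gave cytotoxicity after 18 hours at 37 degrees C. The cells were HepG2 CAGA-GFP in 1% FBS DMEM, stimulated with 500 pg/mL TGF-beta after compound addition. %Activity was normalised to no-cell wells (complete cell-killing) and DMSO (no toxicity), and curves were fitted and classified.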
S2 tox: viability counter-screen for ATXN expression inhibitors. S2 cells (HEK-293 line with an ATXN2-luciferase reporter) viability, CellTiter-Fluor protease fluorescence, 24 h. Potency, µM (top dose mostly 56.7 µM), usual class: cytotoxic. actives 0.49% (n = 400,000). AID 651635; further: nearly all actives have a fitted effect of over 40% in size
Nrf2 block: blocks Nrf2 signaling; A549 ARE-Fluc reporter, luciferase luminescence, 18-24 h; Potency, µM (top dose mostly 46 µM), most hits filed as inhibitors; actives 2.1% (n = 360,000); further: nearly all actives have a fitted effect of over 60% in size
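Quantitative HTS in A549 cells stably bearing an antioxidant response element-firefly luciferase construct. Inhibition of Nrf2-driven transcription was scored by luminescence after 18-24 h of compound exposure at 37 °C.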
ATXN2 expr inh: reduces ATXN2 reporter expression in HEK-293 cells; HEK-293 ATXN2-luciferase reporter, luminescence, 24 h; Potency, µM (series often up to 57 µM), usual class: inhibitors; actives 0.72% (n = 360,000); further: nearly all actives have a fitted effect of over 55% in size
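ATXN2-luciferase reporter cells (luciferase flanked by upstream and downstream ATXN2 gene portions) were treated 24 h at 37 °C with compounds at up to 57 uM. SteadyGlo luminescence gave expression; GF-AFC fluorescence gave viability.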
A549 viability: counter-screen for Nrf2 inhibitors: cytotoxicity in A549 cells. A549 ARE-Fluc cells, CellTiter-Fluor viability, 18-24 h. Potency, µM (highest dose often 46 µM), usual class: inhibitors. actives 0.16% (n = 390,000). AID 504648
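A549 ARE-Fluc cells in 5% FBS OPTI-MEM, 5000 cells/well, rested 2 h then exposed to compounds in concentration-response for 18-24 h at 37 °C. Viability by CellTiter-Fluor fluorescence (Ex 405/Em 525) after 30 min; luciferase luminescence (BugLite, 15 min, RT) read afterwards.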
Numbers stand for hits; . = inactive; ? = inconclusive; / = no result shown; ! = a repeat was not active; [ ] = dose if it differs, or a comment. The call rests on the fitted dose curve; in most records, active means well fitted curve in the direction sought with a large enough effect; inconclusive means small, poorly fitted or top-dose-only effect, or another doubt; inactive means no such curve, though single readings can be large; an effect the other way counts as inactive or inconclusive.

SMILES | TGFb inhibitor | HepG2 tox | S2 tox | Nrf2 block | ATXN2 expr inh | A549 viability
COc1ccc(Cl)cc1C(=O)Nc1ccccc1N1CCN(C(=O)C(C)C)CC1 | . | . | ? | ? | 22µM | ?
COC(=O)N1C(=O)[C@](c2ccc(Cl)cc2)(C(C)C)N1C(=O)OC | ? | 16µM | 32µM | ? | ? | .
CC(C)c1cc2c(c(O)c1O)[C@@]13CCCC(C)(C)C1CC2OC3=O (stereo partly drawn) | 13µM | . | ? | . | ? | .
O=C(Nc1ccn(Cc2ccccc2F)n1)c1ccc(COc2ccccc2Cl)cc1 | . | . | ? | 18µM | . | .
CC(C)(C)OC(=O)NCCc1nnc(S(=O)(=O)Cc2ccc(Cl)cc2Cl)o1 | 10µM | 14µM | / | . | ? | .
CC(=O)/C=N/Nc1ccccc1 | 22µM | . | . | . | . | .
COc1ccc(-c2nn(C)c3sc(C(=O)Nc4cc(OC)c(OC)c(OC)c4)cc23)cc1OC | . | . | / | 23µM | / | ?
CN(C)c1ncc(C2=C(Cl)C(=O)C(N3CCCC3)=C(Cl)C2=O)s1 | . | . | / | . | 25µM | .
CCN(CC)c1ccc(CN(C(=O)Cc2coc3ccc(C)cc23)C2CCS(=O)(=O)C2)cc1 (stereo not drawn) | ? | . | ? | . | . | .
COc1ccccc1-c1noc(CSc2nnc(Cc3ccccc3)n2-c2ccc(C)c(C)c2)n1 | ? | . | / | 23µM | ? | ?
O=C(c1ccc(S(=O)(=O)N2CCCCCC2)cc1)N1CCCC(C(F)(F)F)C1 (stereo not drawn) | . | . | . | . | . | .
CCc1ccc(C(=O)COC(=O)C(Cc2ccccc2)NC(=O)C2CCC(C)CC2)cc1 (stereo not drawn) | . | . | . | ? | . | .
O=C(COC(=O)c1cc([N+](=O)[O-])ccc1N1CCOCC1)c1ccc(Br)cc1 | . | . | . | 26µM | . | ?
CCOc1ccc(-c2c(C(=O)N/N=C/c3ccc(C)s3)nnn2-c2nonc2N)cc1 | . | . | . | 23.1µM | . | .
CCCN1CCN(c2cc3c(cc2F)c(=O)c(S(=O)(=O)c2ccc(CC)cc2)cn3CC)CC1 | ? | . | / | ? | / | ?
CCCCCC(=O)Nc1cccc(C2=NOC3(C2)C[C@@H](C(N)=O)N(C(=O)CC(c2ccccc2)c2ccccc2)C3)c1 (stereo partly drawn) | ? | . | ? | 20.6µM | . | ?
COc1cc(/C=C2/C(=O)NN(c3ccc(C)c(Cl)c3)C2=O)cc([N+](=O)[O-])c1O | . | . | . | . | / | .
CC1CCC(C(=O)NC(C(=O)OCC(=O)c2ccccc2)C(C)C)CC1 (stereo not drawn) | . | . | . | 16µM | . | .
CCCCNc1ncnc2oc(-c3ccco3)c(-c3ccco3)c12 | ? | . | / | 21µM | / | .
CCCN(CCC)C(=O)Cn1c(=O)n(-c2ccc(OC)cc2OC)c(=O)c2c3c(sc21)CCC3 | . | . | . | . | . | .
Cc1cc(N2CCCC2)nc2ccc(NC(=S)NCCCN3CCC(C)CC3)cc12 | ? | 18µM | ? | . | ? | 9.2µM
CC(C)=CCc1cc([C@@H]2COc3c(ccc4c3C=CC(C)(C)O4)C2)c(O)cc1O | 14µM | 16µM | / | ? | ? | .
O=C1NC[C@@H](Cc2cccc3ccccc23)N(CC2(c3ccccc3)CC2)C1=O | ? | . | ? | 20.6µM | ? | ?
COc1ccc(OCC(O)CN2CCCCCC2)cc1 (stereo not drawn) | . | . | . | . | . | .
CCOC(=O)c1cc2c(OC)c(OC)ccc2c2[nH]cc(C#N)c(=O)c12 | . | . | / | / | / | /
SMILES | TGFb inhibitor | HepG2 tox | S2 tox | Nrf2 block | ATXN2 expr inh | A549 viability
Cc1ccc(C)c(-n2cc[nH]c2=S)c1 | . | . | . | . | . | .
CCCOc1ccc(/C=C/C(=O)Nc2ccc([N+](=O)[O-])cc2)cc1 | . | . | ? | 23.1µM | ? | .
COc1ccc(NC(=S)N2CCC(Cc3ccccc3)CC2)cc1 | . | . | . | . | . | .
CCOC(CNC(=O)C(=O)Nc1cc2c3c(c1)CCC(=O)N3CCC2)OCC | . | . | . | ? | . | .
CN(Cc1ccccc1)C(=O)NC1CCCCC1 | ? | . | ? | . | . | .
O=C(O)c1ccc(S(=O)(=O)c2ccc3c(c2)C(=O)N(Cc2ccco2)C3=O)cc1 | . | . | . | . | . | .[1.84 µM]
CC(=O)c1c(C)[nH]c(C(=O)OCC(=O)NCC(C)C)c1C | ? | . | . | 10µM | . | .
O=c1cnc2ccccc2n1Cc1ccc(Br)cc1 | . | . | . | . | . | .
Cc1ccc(NC(=O)c2cccc(S(=O)(=O)N3CCN(c4ccccc4)CC3)c2)nc1 | . | . | . | 14.6µM | . | .
O=C(Nc1ccc(CN2CCCCC2)cc1)Nc1ccc(Br)cc1Cl | . | . | ? | . | 14µM | ?
CC12CCC(C(=O)Nc3ncc([N+](=O)[O-])s3)(OC1=O)C2(C)C (stereo not drawn) | . | . | . | . | . | ?
Cc1ccc(NC(=O)C(=O)NCC2OCCc3ccccc32)cc1 (stereo not drawn) | . | . | . | . | . | .
Cc1ccc(S(=O)(=O)c2c(N)n(Cc3ccco3)c3nc4ccccc4nc23)cc1 | . | . | . | 18µM | ? | /
O=C(NCC1CCCO1)c1ccccc1NS(=O)(=O)c1ccc(Br)s1 (stereo not drawn) | . | . | . | . | . | .
C=C(C)c1cc2c(s1)c1cnn(Cc3ccccc3F)c(=O)c1n2C | / | / | / | ? | / | .
CCOCCCNC(=O)/C(C#N)=C/c1ccc(-c2ccc(S(=O)(=O)N3CCOCC3)cc2)o1 | . | . | . | . | . | .
CC(=O)c1c(C)[nH]c(C(=O)Nc2nc(-c3ccc(-c4ccccc4)cc3)cs2)c1C | ? | . | . | 23µM | ? | ?
COc1ccccc1-n1c(=S)sc2c(=O)n(Cc3ccco3)c(SC)nc21 | . | . | . | 8.2µM | . | .
CCC(Sc1nc2nccnc2c(=O)n1Cc1ccc(OC)cc1)C(=O)NC1CCCCC1 (stereo not drawn) | . | . | / | . | / | .
CSCCC(NC(=O)c1ccc([N+](=O)[O-])cc1Cl)C(=O)OC(C)C(=O)NCc1ccco1 (stereo not drawn) | . | . | . | . | . | .
COCCN(Cc1cc2cc3c(cc2nc1Cl)OCO3)C(=O)Nc1ccc(F)cc1 | . | . | . | 13µM | . | .
COC(=O)c1cc(NC(=O)c2nn(C)c3c2CSc2ccccc2-3)cc(C(=O)OC)c1 | . | . | / | . | / | .
COc1cc2c(cc1NC(=O)c1ccccc1-c1ccccc1C(=O)O)-c1ccccc1C2 | . | . | . | / | / | /
Clc1cc2cccnc2c2ncccc12 | ? | . | ? | . | . | .
